# Data reported in PubChem BioAssay AID488969 (Vanderbilt High Throughput Screening Facility, 2010).
# Over roughly 110,000 compounds, “z-score” has its median near -0.1; the highest 2% begin near 2. Many of the other results were omitted from the sample, so the highest values are more common in it than they were. Active and inactive are the calls of the source.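 How the source made its calls: active means z-score in the third read window above 3 or below -3; inactive means the rest.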
# Biological target: Metabotropic glutamate receptor 8 (Rattus norvegicus) (UniProt P70579)
# Sequence (P70579 whole entry, looked up): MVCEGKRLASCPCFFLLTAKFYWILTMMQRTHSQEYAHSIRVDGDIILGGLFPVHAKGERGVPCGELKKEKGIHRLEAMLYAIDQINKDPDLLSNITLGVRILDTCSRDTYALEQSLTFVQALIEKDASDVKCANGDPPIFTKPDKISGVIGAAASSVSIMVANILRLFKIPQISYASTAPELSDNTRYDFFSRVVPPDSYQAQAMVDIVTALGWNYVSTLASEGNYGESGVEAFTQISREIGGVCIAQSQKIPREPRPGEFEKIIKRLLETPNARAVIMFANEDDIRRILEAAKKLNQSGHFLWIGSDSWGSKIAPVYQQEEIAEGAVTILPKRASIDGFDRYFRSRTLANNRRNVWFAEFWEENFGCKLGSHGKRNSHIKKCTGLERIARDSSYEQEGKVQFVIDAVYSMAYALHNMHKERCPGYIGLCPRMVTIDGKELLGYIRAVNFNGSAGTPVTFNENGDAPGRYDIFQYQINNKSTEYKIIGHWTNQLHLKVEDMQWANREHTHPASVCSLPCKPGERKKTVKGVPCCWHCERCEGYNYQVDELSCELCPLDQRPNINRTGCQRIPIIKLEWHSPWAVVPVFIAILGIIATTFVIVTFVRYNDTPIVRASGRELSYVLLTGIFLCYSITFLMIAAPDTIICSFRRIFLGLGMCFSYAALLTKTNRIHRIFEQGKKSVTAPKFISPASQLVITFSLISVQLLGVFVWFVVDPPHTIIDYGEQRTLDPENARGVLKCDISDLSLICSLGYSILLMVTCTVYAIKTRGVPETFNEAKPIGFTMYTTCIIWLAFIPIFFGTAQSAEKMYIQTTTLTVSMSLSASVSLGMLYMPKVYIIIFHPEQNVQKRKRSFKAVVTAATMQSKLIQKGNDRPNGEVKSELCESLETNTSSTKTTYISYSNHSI
# Test: rat mGluR8 modulators via GIRK flux, primary screen, cell-based, thallium flux, HTS (AID 488969)
# Details: HEK293 rat mGluR8, GIRK (G protein-gated inwardly rectifying potassium channel) thallium flux, FluoZin2; at 10 µM; stronger effect = higher value; submaximal glutamate (EC20) added with thallium
row,SMILES,z-score
1,COc1ccc(OC)c(NC(=O)C(Sc2ccccc2)c2ccccc2)c1 (stereo not given),0.629
2,Cc1ccc(Nc2c(-c3ccc(C)o3)nc3cnccn23)cc1,2.11
3,Cc1ccccc1NC(=S)c1nc2ccccc2[nH]1,10.9 (active)
4,O=C(CCCOc1ccc(Cl)cc1Cl)Nc1ccncc1,2.21
5,CCCC(=O)Nc1cc(-c2nnc(OC)c3ccccc23)ccc1N1CCCCC1,-0.148
6,CC(CN(C)Cc1ccccc1)OC(=O)c1ccccc1F (stereo not given),0.00558
7,CCCN(CC1CC1)C(=O)COC(=O)c1[nH]c(C)c(C(=O)OCC)c1C,-0.372
8,CCOC(=O)c1ccccc1Nc1cn(C(C)=O)c2ccccc12,2.73
9,CC1CN(C(=O)/C=C/c2cccc([N+](=O)[O-])c2)CC(C)O1 (stereo not given),-0.164
10,O=C(NC(=S)Nc1cc([N+](=O)[O-])ccc1Cl)c1ccccc1,12.9 (active)
11,CCOC(=O)c1sc2nc(CC(=O)OC)nc(NCc3ccco3)c2c1C,-0.245
12,CCOC(=O)Nc1ccc2c(c1)Nc1ccccc1S2,-0.571
13,O=C(N/N=C/c1ccccc1Cl)c1cccc(F)c1,-0.342
14,Cc1nc2ccsc2c(=O)n1-c1ccc(Cl)cc1,-0.0701
15,O=C(Cn1cncc1-c1ccc([N+](=O)[O-])cc1)Nc1cccc2ccccc12,-0.199
16,C1CCCC(N2CCNCC2)CC1,0.33
17,Cc1cc(N2CCN(c3nc(N4CCOCC4)nc4ccccc34)CC2)c2ccccc2n1,0.213
18,S=C(Nc1cccc(Cl)c1)Nc1cccc2cnccc12,2.74
19,COCCNC(=O)c1cc(-c2cccc(OC)c2)on1,-0.215
20,Cc1ccc(-c2nc3cnccn3c2Nc2ccccc2)o1,-0.467
21,O=[N+]([O-])c1ccc(-c2nnc(CSc3nc(-c4ccccc4)nc4ccc(F)cc34)o2)cc1,0.0904
22,CCOc1ccc(-c2nc(C#N)c(NCc3ccc4c(c3)OCO4)o2)cc1,0.406

row,SMILES,z-score
1,CCn1c(SCC(=O)NC(C)(C)C)nnc1-c1ccoc1C,0.155
2,O=C(NCc1cccnc1)C1CCN(C(=O)c2ccc(Cl)cc2Cl)CC1,-0.0203
3,CCCCCN(C(=O)CN(C)Cc1ccc(OC)cc1OC)c1c(N)n(CCCC)c(=O)[nH]c1=O,0.0701
4,O=S(=O)(NCc1ccccn1)c1ccccc1,-0.362
5,COc1ccc2c(c1)CC/C(=C\c1ccc(OC)c(Cn3cccn3)c1)C2=O,-0.628
6,c1ccc2c(-c3nnc4n3CCCCC4)cc(-c3ccncc3)nc2c1,0.284
7,Cc1ccc(NC(=O)N2CCC(C(=O)NCc3ccc(F)cc3)CC2)cc1,2.21
8,C/C(=N/NC(=S)Nc1ccccc1)c1ccc2c(c1)OCO2,7.92 (active)
9,Cc1ccc(NC(=O)COc2ccccc2)c(NC(=O)c2ccccc2C)c1,0.00484
10,Cc1nc(NCCCO)c(C#N)c2c1COC(C)(C)C2,1.53
11,Cc1nnc(NC(=O)CSc2nc(C(C)C)nc3sc(C)c(C)c23)s1,-0.837
12,Cc1cccc(OCC(O)Cn2c(=N)n(CCN3CCCCC3)c3ccccc32)c1 (stereo not given),5.06 (active)
13,Cc1cc(NC(c2cccnc2)c2ccc3cccnc3c2O)no1 (stereo not given),-0.344
14,Cc1cccc(-c2nnn(Cc3nnc(NC(=O)c4ccccc4)s3)n2)c1,-0.0603
15,CCc1ccc2c(c1)C1(NN=C(c3cccc4ccccc34)S1)C(=O)N2 (stereo not given),4.02 (active)
16,COc1nc(NCCc2ccc(OC)c(OC)c2)nc(OC)n1,-0.163
17,O=C(Cn1c(SCc2ccccc2)nc2ccccc21)N1CCOCC1,-0.096
18,CCOC(=O)Nc1ccc(S(=O)(=O)Nc2cc(C)nc(C)n2)cc1,-0.12
19,COC(=O)c1ccc2c(=O)n(CC3CCCO3)c(=S)[nH]c2c1 (stereo not given),7.72 (active)
20,CN(Cc1nc2ccccc2c(=O)[nH]1)c1ccccc1,-0.0308
21,CC(OC(=O)CCc1nc2ccccc2c(=O)[nH]1)C(=O)NC1CCCC1 (stereo not given),-0.356
22,CC(C)Sc1nc(C(F)(F)F)cc(=O)n1-c1ccccc1,0.426

row,SMILES,z-score
1,COc1ccc2nc(/N=C/c3c(C)[nH]n(-c4ccc(C)cc4C)c3=O)sc2c1,15.7 (active)
2,Cc1ccc(N(CC(=O)N2CCOCC2)S(=O)(=O)c2ccccc2)cc1,0.464
3,Cc1ccc(/C(O)=C/C(=O)C(=O)NNC(=O)C(O)(c2ccccc2)c2ccccc2)cc1,2.44
4,Cc1ccc(S(=O)(=O)NC(=NCC(=O)O)c2ccc(F)cc2)cc1,0.317
5,Cc1ccc(-c2nnn(CC(=O)NC3CC4CCC3C4)n2)cc1 (stereo not given),5.1 (active)
6,CCOC(=O)Cc1c(C)nc2cc(-c3ccc(C)cc3)[nH]n2c1=O,0.0804
7,Cc1onc(-c2ccccc2Cl)c1C(=O)NCc1ccccc1,0.341
8,O=C(CSc1cccc2cccnc12)OCC(=O)c1ccc(Br)cc1,-0.113
9,CC(=O)c1c(N)[nH]c(-c2ccccc2)nc1=S,1.28
10,CCOC(=O)C1=c2s/c(=C\c3cccnc3)c(=O)n2C(N)=C(C(=O)OC)C1c1cccnc1 (stereo not given),0.984
11,CC(C(=O)N1c2ccccc2CCc2ccccc21)n1nnc(-c2ccc(N(C)C)cc2)n1 (stereo not given),0.255
12,CCCCCCn1cnc2c(c1=O)c1nc3ccccc3nc1n2Cc1cccs1,-1.43
13,COc1ccc(CCC(=O)NCc2cn3ccsc3n2)cc1,0.0209
14,CC(=O)Nc1ccc(C(=O)OC2CCCCC2=O)cc1 (stereo not given),0.0145
15,COC(=O)CSc1ncnc2c1cnn2Cc1ccccc1,-0.981
16,O=c1[nH]cnc2c1sc1nc3c(c(-c4ccc(Cl)cc4)c12)CCC3,-0.722
17,CCCc1cc(=O)n2[nH]c(C)cc2n1,-0.851
18,COc1ccccc1/C=C/C(=O)NC(=S)Nc1ccc(S(=O)(=O)N(C)c2ccccc2)cc1,0.119
19,O=C(c1ccccc1)c1ccc(OCCCCN2CCCCC2)cc1,-0.455
20,O=C(Oc1ccc(Cl)c2cccnc12)c1ccco1,0.951
21,COCCNS(=O)(=O)c1ccc(-c2ccc(C)cc2)cc1,-0.0903
22,CC1(C)CC(=O)C2=C(C1)N(Cc1ccco1)C(=O)C2(NC(=O)c1ccc(Cl)cc1Cl)C(F)(F)F (stereo not given),-0.289

row,SMILES,z-score
1,CCOc1ccc2cc(C(=O)c3ccccc3)c(=O)oc2c1,-0.201
2,CCOc1ccc(CCNC(=O)C2CCN(c3nnc(-n4cccc4)s3)CC2)cc1OCC,-1.57
3,COc1cccc(C2OC(=O)c3ccccc3N2C(C)=O)c1OC(C)=O (stereo not given),0.116
4,O=C(Nc1nc(-c2cc3ccccc3oc2=O)cs1)c1ccc(Br)o1,13.7 (active)
5,CC1CCc2c(C(=O)Nc3ccc(OC(F)(F)F)cc3)csc2C1 (stereo not given),-0.225
6,CCN(CC)S(=O)(=O)c1csc(C(=O)OCC(=O)c2ccccc2)c1,-0.217
7,O=C(/C=C/c1ccc2c(c1)OCCCO2)c1ccccc1O,0.562
8,CCCc1nc(SCC(=O)N2CCC(Cc3ccccc3)CC2)c2c(=O)n(C)c(=O)n(C)c2n1,1.98
9,C=CCc1cccc(/C=N/NC(=O)CCCNc2ccc(C)cc2)c1O,-0.144
10,CCn1cc(C2=NCCO2)c2ccccc21,2.2
11,CCOC(=O)CSc1cccc2cccnc12,4.08 (active)
12,C#CCn1c(S(=O)(=O)Cc2ccc(C)cc2)nc(-c2ccccc2)c1-c1ccccc1,-0.259
13,Cc1cc(Cl)ccc1OCCCC(=O)NCC1CCCO1 (stereo not given),-0.79
14,c1ccc2c(c1)c1ccccc1n2CN1CCOCC1,-0.144
15,O=C(CCC(=O)Nc1ccccc1)NNC(=O)C(c1ccccc1)c1ccccc1,0.336
16,Cc1cccc(N=C2NC(=O)CS2)c1,0.297
17,Cc1ccc(Cl)cc1NC(=O)Cn1cccc1,-0.44
18,CC1CN(CC(=O)c2c(N)n(Cc3ccccc3)c(=O)n(C)c2=O)CC(C)O1 (stereo not given),0.178
19,Cc1ccc(CN=C2Nc3ccccc3CS2)cc1,-0.225
20,CN(C)CCNc1oc(COc2ccc(Cl)cc2)nc1C#N,1.5
21,CC(=O)c1ccc(NC(=O)CSc2ccc(-c3ccc4c(c3)OCO4)nn2)cc1,-0.125
22,N=C1/C(=C/c2cccs2)C(=O)N=C2SN=C(SCc3ccccc3)N12,9.53 (active)

row,SMILES,z-score
1,Cc1cccnc1NC(=O)Nc1cccs1,-0.232
2,CCOc1ccc(OCCNC2CCCC2)cc1,0.0455
3,Clc1ccc(Cn2ncc3c(N4CCCCC4)ncnc32)cc1,-0.535
4,CCC(C)NC(=O)CSc1nc2c(sc3ccccc32)c(=O)n1CCCN1CCOCC1 (stereo not given),0.452
5,C=CCn1c(=S)[nH]c2ccccc2c1=O,13.6 (active)
6,Cc1ccc(OCc2nn3c(-c4ccco4)nnc3s2)cc1,-1.14
7,CCCc1ccccc1OCCNC(C)=O,-0.472
8,CCC(CC)C(=O)Nc1cc(OC)c(OC)cc1C(=O)O,-0.741
9,C/C(=N\NC(=O)c1ccc(Cl)c(Cl)c1)c1ccc(Br)s1,1.19
10,CCOC(=O)c1ccc(NC(=O)COC(=O)Cc2csc(-c3ccccc3)n2)cc1,-0.252
11,COc1ccc(Cl)cc1C(=O)CSc1nnnn1C1CCCCC1,-0.333
12,COC1(c2ccccc2)NC(=S)NN=C1c1ccccc1 (stereo not given),0.721
13,O=C(c1ccc(O)cc1)c1ccc(Cl)cc1,-0.563
14,S=c1nc(-c2ccccc2)oc2c1CCCC2,-0.0866
15,CCCCNC(=S)NC(=O)c1ccc(Cl)cc1Cl,3.01 (active)
16,Cc1cc(C)c2c(N=NN3CCCCC3)[nH]nc2n1,-0.0999
17,O=C(CCC(NC(=O)OCc1ccccc1)C(=O)OCC(=O)N1CCCCC1)OCC(=O)N1CCCCC1 (stereo not given),0.254
18,COc1ccc(-c2c[n+]3c4n2CCCCC4=C(c2ccc(Br)cc2)C3)cc1,1.54
19,O=C(CO/N=C/c1ccccc1O)N1CCc2ccccc21,-0.0476
20,COc1ccc(N(CC(=O)Nc2nccs2)S(=O)(=O)c2c(C)nn(C)c2C)cc1,0.0495
21,COc1ccc(OCC(=O)Nc2ccc(N3CCOCC3)c(Cl)c2)cc1,-0.665
22,Cc1sc2ncnc(SCC(=O)NCC(C)C)c2c1C,-0.208
